HEK cytotox: kills HEK 293 cells | HEK 293 viability, ATP luminescence (CellTiter-Glo), 48-72 h | Potency, µM (highest dose often 115 µM), inactives show at the top dose activity change, negative = cytotoxicity, usual class: inhibitors | 6.6% of 94,000 active; further: on the % scale 0 is the no-effect control and ±100 the full control effect; nearly all actives have a fitted effect of over 60% in size
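Cytotoxicity was scored by loss of ATP-coupled luminescence (CellTiter-Glo) in HEK 293 cells. Compound treatment ran 48 or 72 hr at 37 degree Celsius, 5% CO2, 95% humidity.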
GPT2 inh: inhibitors of human GPT2 alanine aminotransferase; AID 1671188; 0.25% of 100,000 active; Potency, µM (series often up to 57.7 µM), without a hit: top-dose activity change, negative = inhibition, actives largely listed as inhibitors; Recombinant GPT2, coupled pyruvate oxidase/HRP Amplex Red fluorescence; further: on the % scale 0 is the no-effect control and ±100 the full control effect; nearly all actives have a fitted effect of over 60% in size
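Recombinant GPT2 (10ng/uL) with 250uM a-KG and 2mM L-alanine, 30 min at room temperature, in HEPES pH 7.5 buffer. Pyruvate detected by pyruvate oxidase/HRP/Amplex Red fluorescence after 30 min in the dark; AOA (50uM) as positive control.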
Luciferase inh: blocks purified firefly luciferase enzyme activity | purified P. pyralis luciferase, luminescence, biochemical | Potency, µM (series often up to 115 µM), usual class: inhibitors | 2.5% of 76,000 active; further: on the % scale 0 is the no-effect control and ±100 the full control effect; nearly all actives have a fitted effect of over 65% in size
Target sequence (P08659 whole entry, looked up): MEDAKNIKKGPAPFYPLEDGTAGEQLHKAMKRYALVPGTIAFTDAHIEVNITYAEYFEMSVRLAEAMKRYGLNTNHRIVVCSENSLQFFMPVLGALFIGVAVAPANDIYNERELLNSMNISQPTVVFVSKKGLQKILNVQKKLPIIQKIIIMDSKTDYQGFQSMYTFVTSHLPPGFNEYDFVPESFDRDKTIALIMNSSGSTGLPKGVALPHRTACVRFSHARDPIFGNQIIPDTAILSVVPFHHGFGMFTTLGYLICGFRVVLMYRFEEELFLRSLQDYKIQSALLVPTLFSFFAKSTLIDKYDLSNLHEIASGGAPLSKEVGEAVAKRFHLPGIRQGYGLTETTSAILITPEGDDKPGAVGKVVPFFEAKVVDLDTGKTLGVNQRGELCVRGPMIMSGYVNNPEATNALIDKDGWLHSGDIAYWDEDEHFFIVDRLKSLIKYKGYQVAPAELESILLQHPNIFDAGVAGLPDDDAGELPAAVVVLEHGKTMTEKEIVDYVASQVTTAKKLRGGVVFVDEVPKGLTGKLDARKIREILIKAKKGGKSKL
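Inhibitors were tested against purified firefly luciferase in a biochemical, low-substrate format (both substrates at 10uM) and luminescence measured with a CCD imager.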
NIH3T3 tox: cytotoxic compounds in NIH 3T3 cells | NIH 3T3 viability, CellTiter-Glo ATP luminescence, 48-72 h | Potency, µM (doses to about 96.7 µM), for the others: top-dose activity change, negative = cytotoxicity, usual class: inhibitors | 4.3% of 94,000 active; further: on the % scale 0 is the no-effect control and ±100 the full control effect; nearly all actives have a fitted effect of over 55% in size
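Mouse fibroblast NIH 3T3 cells, 400 per well, received compound via pintool and were incubated for 48 or 72 hr prior to CellTiter-Glo ATP luminescence measurement.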
NPR1 antag: antagonists of human natriuretic peptide receptor Npr1 | 1.6% of 76,000 active | AID 1347048 | HEK293 hNpr1 GloSensor cGMP, ANP-stimulated luminescence | Potency, µM (series often up to 46.3 µM), inactives show top-dose activity change, negative = inhibition, hits mostly inhibitors; calls by dose curve; further: on the % scale 0 is the no-effect control and ±100 the full control effect; nearly all actives have a fitted effect of over 60% in size
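HEK293 cells stably expressing human Npr1 and cGMP GloSensor pGS-40F, loaded 2 h with 2% GloSensor reagent, given compound 30 min at room temperature. Luminescence read before and 20 min after 0.1 nM hNppA.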
Npr1 antag conf: hNpr1 antagonism, confirmation assay | shares compounds with NPR1 antag | AID 1347044 | Potency, µM (titrated, usually from 57.6 µM), for inactives: top-dose activity change, negative = inhibition, actives largely listed as inhibitors | HEK293 hNpr1 cGMP GloSensor luminescence, ANP-stimulated | 76% of 1,400 active; calls by dose curve; further: nearly all actives have a fitted effect of over 70% in size
Npr2 selectivity: selectivity test of Npr1 antagonists against human Npr2. shares compounds with NPR1 antag. HEK293 hNpr2 GloSensor cGMP luminescence, CNP-stimulated. Potency, µM (series often up to 57.6 µM), for the others: at the top dose activity change, negative = inhibition, most hits filed as inhibitors. 67% of 1,400 active; calls by dose curve; further: nearly all actives have a fitted effect of over 70% in size
FLuc counter: FLuc enzyme inhibition, Npr1 counter-screen. Potency, µM (titrated, usually from 57.6 µM), without a hit: at the highest dose activity change, negative = inhibition, usual class: inhibitors. purified FLuc enzyme, luminescence, Km substrate. shares compounds with NPR1 antag. AID 1347047. 0.7% of 1,400 active; further: series mostly up to about 58 µM; 0% is about no effect
GloSensor cGMP: control cell line activity, Npr1 antagonist counter-screen | HEK293 GloSensor cGMP, SNP-stimulated, luminescence | Potency, µM (titrated, usually from 57.6 µM), without a hit: at the top dose activity change, negative = inhibition, hits mostly inhibitors | shares compounds with NPR1 antag | AID 1347051 | 69% of 1,400 active; calls by dose curve; further: on the % scale 0 is the no-effect control and ±100 the full control effect; nearly all actives have a fitted effect of over 70% in size
* = called active by the depositor; i = inactive; ? = inconclusive; nt = not tested or not shown; [ ] = another dose, or the depositor's remark. This is a sample that favours compounds with a hit; in the whole collection about 10% have one here. Unless noted, the call rests on the fitted dose curve; in most records, active means well fitted curve in the direction sought with a large enough effect; inconclusive means small, poorly fitted or top-dose-only effect, or another doubt; inactive means no such curve, though single readings can be large; an effect the other way counts as inactive or inconclusive. Potency means the concentration at half of the fitted maximal effect.

SMILES	HEK cytotox	GPT2 inh	Luciferase inh	NIH3T3 tox	NPR1 antag	Npr1 antag conf	Npr2 selectivity	FLuc counter	GloSensor cGMP
CNC(=O)N1CCCC(c2nc(CCOCC3CCCC3)no2)C1 (stereo unspecified)	?	2.7%	i	-28.9%	?	?	?	-0.7%	?
CN(C)c1cccc(-c2cnc(Nc3cncnc3)c3c2CCO3)c1	?	1.3%[88.5 µM]	i	?	-18.2%[70.6 µM]	nt	nt	nt	nt
COc1ccc(C(=O)NC2CCN(c3cc(-c4ccc(F)cc4)[nH]n3)CC2)c(C)c1	?	i	i	?	0.0%	?	?	2.0%	-20.1%
COc1cccc(CC(=O)N2CCC(n3cc(-c4nc(-c5ccccc5)no4)nn3)CC2)c1	31.6µM*	4.9%	i	?	10µM*	10.9µM*	10.9µM*	-23.4%	12.2µM*
O=C(C1CCCN1C(=O)c1ccc(C(F)(F)F)cc1)N1CCC(N2Cc3ccccc3C2=O)CC1 (stereo unspecified)	?	i	nt	?	nt	nt	nt	nt	nt
Cc1oc(-c2ccccc2)nc1CN1CCCC(C(=O)NCCc2noc(-c3ccccc3)n2)C1 (stereo unspecified)	?	-7.4%	i	?	12.6µM*	?	?	4.9%	?
Cc1cc(C)cc(-c2ccccc2C=O)c1	?	i	nt	?	nt	nt	nt	nt	nt
COCCCn1c(=O)c(C(=O)N2CCN(C(=O)OC)CC2)nc2cccnc21	i	i	nt	-16.0%	nt	nt	nt	nt	nt
CNC(=O)c1ccccc1Nc1nc(Nc2ccc(N3CCNCC3)cc2)ncc1Cl	nt	-2.6%	nt	nt	nt	nt	nt	nt	nt
O=C(Cc1c[nH]c2ncc(-c3ccccc3)cc12)NCCCn1ccnc1	-7.0%[172 µM]	3.6%[88.5 µM]	i	?	-4.4%[70.6 µM]	nt	nt	nt	nt
O=C(c1cc(F)ccc1F)N1CCCC(n2cc(-c3nc(-c4ccccc4)no3)nn2)C1 (stereo unspecified)	39.8µM*	-5.4%	?	?	11.2µM*	19.3µM*	19.3µM*	?	17.2µM*
Cc1cnc(C(=O)N2CCCC2c2nc(CCOCC3CCCC3)no2)cn1 (stereo unspecified)	-13.4%	-15.3%	i	-13.6%	?	-22.5%	-17.4%	-1.7%	-1.8%
OC1(CN2CCN(CCc3ccccn3)CC2)CCCNC1 (stereo unspecified)	-4.8%	-0.6%	i	2.8%	1.0%	nt	nt	nt	nt
COc1ccc(-c2ccc3c(n2)CN(Cc2csc(C)n2)C(=O)CO3)cc1F	?	i	i	?	-11.3%[70.6 µM]	nt	nt	nt	nt
CC(C)c1ccc(CNC(=O)c2ccc(CN3C(=O)NC4(CCOCC4)C3=O)cc2)cc1	?	i	i	?	7.08µM*	19.3µM*	19.3µM*	-2.4%	15.3µM*
O=C(C1CCCN1[S+](=O)([O-])c1cccs1)N1CCC(N2CCCC2=O)CC1 (stereo unspecified)	1.5%	i	nt	-13.2%	nt	nt	nt	nt	nt
Clc1cccc(-c2noc(-c3nc(-c4ccncc4)no3)n2)c1	8.4%	-4.5%	i	i	6.1%	nt	nt	nt	nt
OC1CC(c2cc(N3CCC(Cc4noc(C5CC5)n4)CC3)ncn2)C1 (stereo unspecified)	-51.5%	?	i	?	0.794µM*	0.863µM*	1.22µM*	1.4%	0.769µM*
